Results filed as inconclusive are left out. The source made the active and inactive calls. How the source made its calls, unless noted: active means hit-call score of the fitted dose curve at least 0.9, where 1 is the maximum; inconclusive means response in the unintended direction; inactive means score below 0.9.

Read-out in the first experiment: Intercellular Adhesion Molecule 1 (ICAM1), ICAM1 (gene 3383)
The experiment in a line: BSK_3C_ICAM1: BioMAP Diversity Plus: 3C Assay for Intercellular Adhesion Molecule 1 (ICAM1) Biomarker Activity (AID 2283003; active means hit-call score of the fitted dose curve at least 0.9, where 1 is the maximum; inactive means score below 0.9). Conditions: primary human endothelial cells (HUVEC); actives raise or lower the signal. The method, boiled down:
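Primary human umbilical vein endothelial cells in the BioMAP 3C system were exposed to chemicals for 24 h, then ICAM-1 was quantified by ELISA. Activity was fitted bidirectionally against the DMSO negative control baseline.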
For the compound `O=C(NC(=O)c1cc(F)c(F)cc1Cl)Nc1cc(F)ccc1N1CCC(C(=O)O)CC1`, the result was inactive.
Still for that read-out and setting: in the case of `CCOP(=S)(OCC)SCSC(C)(C)C` it was “inactive”; in that of `Nc1ccc(-c2ccc(N)cc2)cc1`, “inactive”; in that of `CCC(C)(CC)c1cc(NC(=O)c2c(OC)cccc2OC)on1`, “inactive”.
Consider `O=C(N[C@H]1CN2CCC1CC2)c1cc2ccoc2cn1`, for which the result was inactive.

For the next experiment, the target named is human Retinoic Acid Receptor beta (RARb), RARB (gene 5915) (UniProt P10826). As to the kind of experiment: ATG_RARb_TRANS: Attagene TRANS-FACTORIAL HepG2 Assay for human Retinoic Acid Receptor beta (AID 2283004).
Sequence of human Retinoic Acid Receptor beta (RARb), RARB (gene 5915) (P10826 whole entry, looked up): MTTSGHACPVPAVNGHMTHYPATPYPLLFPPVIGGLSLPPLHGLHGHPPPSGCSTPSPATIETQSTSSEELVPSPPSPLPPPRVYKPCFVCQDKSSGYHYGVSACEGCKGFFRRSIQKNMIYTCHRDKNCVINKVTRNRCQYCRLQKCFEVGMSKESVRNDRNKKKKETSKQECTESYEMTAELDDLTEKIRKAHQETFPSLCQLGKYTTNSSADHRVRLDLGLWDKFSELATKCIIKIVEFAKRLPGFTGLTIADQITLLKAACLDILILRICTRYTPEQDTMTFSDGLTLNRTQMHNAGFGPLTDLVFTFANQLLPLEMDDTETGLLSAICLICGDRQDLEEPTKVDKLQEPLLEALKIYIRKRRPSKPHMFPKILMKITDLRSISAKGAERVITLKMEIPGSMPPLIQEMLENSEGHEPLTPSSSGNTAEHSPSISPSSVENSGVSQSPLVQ
Conditions: not given
The method, boiled down:
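Induction of reporter mRNA from a chimeric RARb-Gal4 construct was measured by RT-PCR, FAM labelling, HpaI digestion and capillary electrophoresis. Measurements followed 24 h compound treatment of transiently transfected human HepG2 liver cells, with DMSO as baseline.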
For `Cc1ccccc1CO[C@@H]1C[C@@]2(C(C)C)CC[C@]1(C)O2`, the outcome was inactive.
Same read-out and setting: then `ClC1=C(Cl)[C@]2(Cl)[C@@H]3[C@@H]4C[C@@H]([C@H]5O[C@@H]45)[C@@H]3[C@@]1(Cl)C2(Cl)Cl`, with “inactive”; and `c1cc2ccc3cccc4ccc(c1)c2c34`, with “inactive”.
Take `CCC(=O)O[C@H]1CC[C@H]2[C@@H]3CCC4=CC(=O)CC[C@]4(C)[C@H]3CC[C@]12C`: the result was inactive.
With `N#Cc1ccc(N(CC(N)=O)CC(F)(F)F)cc1C(F)(F)F`, the call was inactive.
Same read-out and setting: in the case of `C[C@]12CCC(=O)C=C1CC[C@@H]1[C@@H]2CC[C@]2(C)C(=O)CC[C@@H]12` it was “inactive”; in that of `C=CC(N)=O`, “inactive”; in that of `Cc1cccc([N+](=O)[O-])c1`, “inactive”.
On the same count and under the same terms, then `Nc1ccc(-c2ccc(N)cc2)cc1`, with “inactive”.

Source of the values: PubChem BioAssay (EPA / NIEHS).
